{
  "source": "PubChem BioAssay (Tox21)",
  "note": "Inconclusive results are not listed. Values without a mark were called inactive. The call rests on the fitted dose curve; in most records, active means well fitted cell-killing curve with a large enough effect in the repeat runs; inconclusive means weak or mixed curves, or effect the other way; inactive means no such curve, though single readings can be large or run the other way. On the % scale 0 is the no-effect control and ±100 the full control effect.",
  "data": [
    {"experiment": "qHTS assay to identify small molecule antagonists of the sonic hedgehog signaling (Shh) pathway - cell viability counter screen (AID 1259367); further: nearly all actives have a fitted effect of over 55% in size", "conditions": "NIH/3T3 Gli1-Luc viability, CellTiter-Fluor, 24 h; series mostly up to 92.4 µM; viability change, negative = cytotoxic: at the top concentration", "from_the_text": "National Center for Advancing Translational Sciences [NCATS]\nNIH Chemical Genomics Center [NCGC]\nU.S. Environmental Protection Agency [EPA]\nNational Institutes of Environmental Health Sciences [NIEHS]\nNational Toxicology Program [NTP]\nU.S. Food and Drug Administration [FDA]\nThe sonic hedgehog (Shh) pathway is essential for normal embryonic development. Dysregulation of the Shh pathway can cause severe developmental defects in organs. Therefore chemicals that interfere with the pathway are potential developmental toxicants. A cell line designated 3T3Gli1-Luc (DMB/OARSA/CFSAN/FDA, Laurel, MD), a NIH/3T3 derived clone containing stably integrated Gli1-Luc reporter is used to detect chemical interference of the Shh pathway, by changes in the expression of the firefly Luc gene under the control of the Gli1 transcriptional response element. This cell line was used to screen Tox21 libraries for identifying and prioritizing the potential developmental toxicants that interfere Shh pathway. Conditioned medium-stimulated mode was used to screen for chemicals inhibiting Shh signaling. The cytotoxicity of the compounds was tested in parallel by measuring the cell viability using CellTiter-Fluor assay system (Promega, Madison, WI) in the same wells.\nTox21 Assay Protocol Summary:\n3T3 Gli1-Luc cells were dispensed at 2,000 per well in 5uL of culture medium into white solid bottom 1536-well plates (Greiner Bio-One, Monroe, NC) using a Multidrop Combi (Thermo Scientific, Waltham, MA) dispenser. The assay plates were incubated at 37 C and 5% CO2 for 4hr, and then 23nL of compounds dissolved in DMSO and positive control were transferred using a Pintool station (Wako, San Diego, CA). The compound transfer was followed by the addition of 1ul conditioned medium or assay buffer using two separate tips of Flying Reagent Dispenser (FRD, Aurora Discovery, San Diego, CA). The assay plates were incubated at 37C and 5% CO2 for 24hr. For viability read, after 23hr of compound treatment, 1uL of CellTiter-Fluor reagent (Promega Corporation, Madison, WI) was added to each well of the assay plates using Flying Reagent Dispenser (FRD, Aurora Discovery, San Diego, CA) and incubated the assay plates at 37C for 1hr. The fluorescence signal was quantified using a ViewLux plate reader (Perkin Elmer, Shelton, CT).", "values": [
      {"compound": "Cc1ccccc1Br", "viability change, negative = cytotoxic": "1.08%"},
      {"compound": "CCN1CCCC1CNC(=O)c1cc(S(N)(=O)=O)ccc1OC", "note": "(stereo not given)", "viability change, negative = cytotoxic": "0.0368%"},
      {"compound": "C#CC(O)C(CC)CCCC", "note": "(stereo not given)", "viability change, negative = cytotoxic": "1.66%"},
      {"compound": "CC(C)c1cccc(O)c1", "viability change, negative = cytotoxic": "-8.79%"},
      {"compound": "COCCOC(=O)CC#N", "viability change, negative = cytotoxic": "3.39%"},
      {"compound": "CC(=O)N[C@@H](CCC(N)=O)C(=O)O", "viability change, negative = cytotoxic": "0.633% [at 42.5 µM]"},
      {"compound": "NC(=S)Nc1cccc2ccccc12", "viability change, negative = cytotoxic": "0.784% [at 8.39 µM]"},
      {"compound": "CC(=O)NC(Cc1ccccc1)C(=O)O", "note": "(stereo not given)", "viability change, negative = cytotoxic": "1.35% [at 42.5 µM]"},
      {"compound": "CCC(C)(C)C1CCC(OC)CC1", "note": "(stereo not given)", "viability change, negative = cytotoxic": "-0.494%"},
      {"compound": "CCC(=O)Nc1cccc(N)c1", "viability change, negative = cytotoxic": "1.04%"},
      {"compound": "CCCCCC[C@@H](CCC)C(=O)O", "viability change, negative = cytotoxic": "9.41% [at 42.5 µM]"},
      {"compound": "CC(C)CCCCCCN", "viability change, negative = cytotoxic": "0.672%"},
      {"compound": "CCCCCCOC(=O)c1ccccc1O", "viability change, negative = cytotoxic": "-1.61%"},
      {"compound": "Nc1cc(C(Cl)=C(Cl)Cl)c(S(N)(=O)=O)cc1S(N)(=O)=O", "viability change, negative = cytotoxic": "0.224% [at 42.5 µM]"},
      {"compound": "Fc1ccccc1-c1ccccc1", "viability change, negative = cytotoxic": "-17.2%"},
      {"compound": "CC(=O)O[C@H](CC(=O)[O-])C[N+](C)(C)C", "viability change, negative = cytotoxic": "-5.38%"},
      {"compound": "Nc1[nH]c(=O)ncc1F", "viability change, negative = cytotoxic": "4.59% [at 42.5 µM]"},
      {"compound": "[O-][N+](=Nc1ccccc1)c1ccccc1", "viability change, negative = cytotoxic": "-2.84%"},
      {"compound": "OC/C=C/c1ccccc1", "viability change, negative = cytotoxic": "-1.81%"},
      {"compound": "CCCCOCC(C)OCC(C)O", "note": "(stereo not given)", "viability change, negative = cytotoxic": "11.3%"},
      {"compound": "COc1ccc(N=[N+]([O-])c2ccc(OC)cc2)cc1", "viability change, negative = cytotoxic": "-1.42%"},
      {"compound": "Cc1c(F)cc2c(=O)c(C(=O)O)cn3c2c1CCC3C", "note": "(stereo not given)", "viability change, negative = cytotoxic": "2.49% [at 42.5 µM]"},
      {"compound": "CC(C)=CC(=O)O", "viability change, negative = cytotoxic": "-2.05%"},
      {"compound": "CC/C=C\\CCCCO", "viability change, negative = cytotoxic": "3.07%"},
      {"compound": "CC1(C)SC(C)(C)SC(C)(C)S1", "viability change, negative = cytotoxic": "-4.3%"},
      {"compound": "C[N+](C)(C)CC[N+]1(C)Cc2c(Cl)c(Cl)c(Cl)c(Cl)c2C1", "viability change, negative = cytotoxic": "2.9% [at 42.5 µM]"},
      {"compound": "Cc1ncc(CSSCc2cnc(C)c(O)c2CO)c(CO)c1O", "viability change, negative = cytotoxic": "2.27% [at 42.5 µM]"},
      {"compound": "CCCCCCCCCCCCCCC", "viability change, negative = cytotoxic": "5.58%"},
      {"compound": "CCCCCCOC(=O)CC(CC(=O)OCCCCCC)(OC(=O)CCC)C(=O)OCCCCCC", "viability change, negative = cytotoxic": "2.86%"},
      {"compound": "CCN1CCN(c2cc3c(cc2F)c(=O)c(C(=O)O)cn3C2CC2)CC1", "viability change, negative = cytotoxic": "7.92% [at 42.5 µM]"},
      {"compound": "CNC(=O)c1c(I)c(NC(=O)CCCCC(=O)Nc2c(I)c(C(=O)O)c(I)c(C(=O)NC)c2I)c(I)c(C(=O)O)c1I", "viability change, negative = cytotoxic": "-1.11% [at 42.5 µM]"},
      {"compound": "c1ccc(SCCSc2ccccc2)cc1", "viability change, negative = cytotoxic": "2.52%"},
      {"compound": "COc1cc(CCC(C)=O)ccc1O", "viability change, negative = cytotoxic": "-2.72%"},
      {"compound": "COc1cccc(Br)c1", "viability change, negative = cytotoxic": "-5.35%"},
      {"compound": "CCCCCCCCN(C)CCCCCCCC", "viability change, negative = cytotoxic": "11.6%"},
      {"compound": "COc1ccc2cc(C=O)ccc2c1", "viability change, negative = cytotoxic": "4.73% [at 42.5 µM]"},
      {"compound": "C=C(C)C1CC=C(C)C(O)C1", "note": "(stereo not given)", "viability change, negative = cytotoxic": "-4.15%"},
      {"compound": "O=C(O)/C=C/c1ccc(/C=C/C(=O)O)cc1", "viability change, negative = cytotoxic": "-0.372% [at 42.5 µM]"},
      {"compound": "O=c1[nH]c2ccccc2c(=O)n1CCCl", "viability change, negative = cytotoxic": "2.9% [at 42.5 µM]"},
      {"compound": "CCCCCOC(=O)Nc1nc(=O)n([C@@H]2O[C@H](C)[C@@H](O)[C@H]2O)cc1F", "viability change, negative = cytotoxic": "8.53% [at 42.5 µM]"}
    ]}
  ]
}
